High-throughput results: PubChem, several laboratories
3CLpro inhibitor – SARS-CoV 3CLpro protease inhibition. P0C6X7. recombinant SARS-CoV 3CLpro, quenched FRET peptide cleavage. inhibition, % at 6 µM. 0.14% of 290,000 active; in the data active means inhibition above about 12%
CCHFV vOTU inh – blocks the CCHF virus ovarian tumor domain protease | CCHFV vOTU protease, Pep-AMC fluorescence | inhibition, % at 11.5 µM | 0.55% of 370,000 active; in the data active means inhibition above about 30%; further: 0% = vehicle wells with enzyme and 100% = no enzyme wells
Sa ugtP lethal – growth inhibition of S. aureus ugtP deletion strain | 0.54% of 330,000 active | S. aureus RN4220 ugtP deletion, OD600 growth, 16 h | growth inhibition, % (test concentration not listed); in the data active means growth inhibition above about 68%;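 further: plate controls were untreated wells for no effect and antibiotic for full effect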
Mtb bLac sens – beta-lactam sensitization of Mtb H37Rv. M. tuberculosis H37Rv growth with meropenem, percent inhibition. inhibition, % at 25 µM. 0.27% of 330,000 active; call rule not given here;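 further: growth measured after seven days incubation then overnight dye step; 0% = bacteria only wells and 100% = bacteria with antibiotic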
MazEF act – increases E. coli MazEF RNase cleavage of RNA. AID 504720. P0AE70. 0.32% of 350,000 active. FAM/BHQ RNA-DNA oligo cleavage fluorescence, 5 h. activation, % at 20 µM; in the data active means activation above about 50%
Target sequence (P0AE70 whole entry, looked up): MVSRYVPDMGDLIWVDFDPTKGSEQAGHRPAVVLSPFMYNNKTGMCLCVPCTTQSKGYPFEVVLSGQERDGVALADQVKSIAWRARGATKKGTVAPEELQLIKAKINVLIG
Sa RN4220 lethal – S. aureus RN4220 growth inhibition; OD600, 16 h; inhibition, % (no concentration beside the values); 0.33% of 330,000 active; AID 1259311; in the data active means inhibition above about 85%;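 further: plate controls were untreated cells for no effect and reference antibiotic for full effect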
Numbers without * were called inactive; ? = inconclusive; . = no result given. Shown are actives, neighbours in structure and some others; about 1.3% of the full set was active somewhere.

SMILES | 3CLpro inhibitor | CCHFV vOTU inh | Sa ugtP lethal | Mtb bLac sens | MazEF act | Sa RN4220 lethal
NS(=O)(=O)c1ccc(Nc2c([N+](=O)[O-])cncc2[N+](=O)[O-])cc1 | 3.1 | -6.4 | 89.8* | 0.1 | 8.6 | 96.4*
COC(=O)C=c1sc(=C(C#N)C(=O)NCc2ccco2)n(-c2ccccc2)c1=O | . | . | 3.4 | . | . | -2.2
O=C(Nc1nc(NC(=O)c2ccco2)n(-c2ccccc2)n1)c1ccccc1 | -2.1 | 6.8 | 75.7 | 97.8 | -3.5 | 92.1*
C(#Cc1ccccc1)C[N+]1(CC#Cc2ccccc2)CCCCC1 | 1.2 | 11.2 | 9.7 | -3.9 | 56.9* | 1.4
N=c1c(S(=O)(=O)c2ccc(Cl)cc2)cc2c(=O)n3ccccc3nc2n1Cc1cccnc1 | 1.9 | . | 4.9 | ? | 81.4* | 1.8
C[C@@H]1CN([C@@H](C)CO)C(=O)c2cc(NC(=O)c3ccccc3)ccc2O[C@@H](C)CCCCO[C@@H]1CN(C)Cc1ccc(C(F)(F)F)cc1 | . | 42.3* | . | . | -14.7 | .
COc1cc(OC)c(NC(=S)Nc2cc(Cl)cc(Cl)c2)cc1Cl | 3.6 | 0.2 | 93.4* | -1.1 | 59.7* | 98.9*
CCCN1C(=O)/C(=C/c2ccc(N3CCCC3)c(C)c2)NC1=S | 4.8 | 0.8 | -12.9 | 78.1 | -15.8 | -1.5
CC(O)C1CCC2C3CCC4CC(O)CC[C@]4(C)C3C(=O)C[C@]12C (some centres not stated) | . | . | -4.0 | . | . | -1.2
O=C(N/N=C/c1ccc(Sc2nc3ccccc3s2)c([N+](=O)[O-])c1)c1ccccn1 | -5.7 | -14.3 | . | 5.0 | 100.8* | .
Cc1nn(Cc2ccc(Cl)cc2)c(Cl)c1C=NNC(=O)c1cccnc1 | . | . | 0.7 | . | . | 1.2
CN(C)CCCN(C(=O)c1ccc([N+](=O)[O-])o1)c1nc2cc3c(cc2s1)OCO3 | 0.4 | 51.4* | 14.0 | 5.5 | 17.3 | 3.7
Cc1cc(C)cc(N=C2NC(=O)/C(=C/c3cccs3)S2)c1 | 7.6 | 13.2 | -13.0 | 91.4 | -1.2 | -2.6
O=C(c1ccc2ncsc2c1)N1CCCCC1 | -4.8 | -6.3 | -2.8 | -8.9 | -0.3 | -0.3
Cc1ccc2c(N)c(C)ccc2c1 | -6.7 | -38.3 | 15.8 | -4.1 | 1.5 | 4.0
O=C(CN1CCN(Cc2ccccc2Cl)CC1)NN=C/C=C\c1ccccc1[N+](=O)[O-] | . | . | 7.9 | . | . | -1.8
CCOc1ccc(NC(=O)CCC(=O)NN=C(C)c2cccs2)cc1 | . | . | 4.5 | . | . | 1.7
O=C(CSc1nnc2scc(-c3ccccc3)n12)c1ccc2c(c1)OCCO2 | -5.3 | 2.3 | 2.1 | ? | 54.8* | 4.4
CCCn1nnnc1NCc1ccc(N(CC)CC)cc1 | 1.5 | 0.1 | 6.0 | -6.2 | 554.9* | 2.6
CCOC(=O)c1cc2ccc3ccccc3c2s1 | 1.0 | 13.0 | 87.6* | 92.2 | 1.8 | 12.3
Oc1c(Cl)cc(CN2CCOCC2)c2cccnc12 | . | 4.8 | 10.2 | 99.5 | 3.3 | 1.4
C=CCn1c(C)cc(C(=O)CN2NS(=O)(=O)c3ccccc3C2=O)c1C | 3.9 | 8.8 | 7.0 | -0.8 | 57.3* | 2.7
CC1CCC(C(C)C)C(OC(=O)COC(=O)c2ccc(=O)[nH]c2)C1 (configuration not stated) | 2.6 | 12.7 | 7.4 | 1.6 | 0.3 | 3.5
Cc1cc(NC(=O)CSc2nc(-c3ccc(Cl)cc3)cs2)no1 | -0.1 | 3.7 | -6.0 | 94.4 | 77.4* | -2.1
CC(C)Oc1ccc(Cc2cnc(N)nc2N)cc1 | -7.8 | -1.5 | 91.4* | 4.3 | -0.9 | 17.3
SMILES | 3CLpro inhibitor | CCHFV vOTU inh | Sa ugtP lethal | Mtb bLac sens | MazEF act | Sa RN4220 lethal
CCC(=CC(=O)c1ccncc1)Nc1ccc(Br)cc1 | . | . | -2.4 | . | . | 4.3
O=C(NN=Cc1cc2ccccc2nc1Cl)[C@H]1C[C@@H]1c1ccccc1 | . | . | 26.2 | . | . | 2.4
COC(=O)CSc1nc2cc(C)ccc2cc1C#N | 3.4 | 4.9 | -6.9 | 1.4 | 260.4* | 2.2
CNC(=O)c1c2c(nc3ccc(Br)cc13)CCCC2 | 5.8 | -2.6 | 82.6* | 0.2 | 3.8 | 2.0
COc1ccc(-c2nnc(SCc3cc(C)cc(C)c3)o2)cc1 | 0.7 | -5.7 | 93.8* | 15.3 | 6.7 | 10.9
O=C(NCCc1ccccc1)c1cc(-c2ccccc2)c(N2CCOCC2)s1 | . | 5.1 | 7.4 | 7.1 | -6.5 | 3.8
CC1CCc2cccc3c2N1c1cc(C#N)c(C#N)cc1O3 (configuration not stated) | -2.5 | -8.7 | -27.3 | -11.1 | 83.6* | 3.9
CCN1CC2C3C(=O)N(C)C(=O)C3[C@](C)(C1=O)N2C(=O)c1ccc(Br)cc1 (some centres not stated) | . | . | 1.1 | . | . | 4.4
CCOc1ccc(Br)cc1S(=O)(=O)Nc1ccc(C(=O)Nc2ccccc2OC)cc1 | 6.1 | 7.0 | -9.6 | -4.5 | -6.9 | -3.0
Cc1onc(-c2c(F)cccc2Cl)c1C(=O)NC1C(=O)N2C1SC(C)(C)C2C(=O)O (configuration not stated) | . | . | 100.3* | . | . | 100.5*
CC(=NNC(=O)CCC(=O)NCc1ccccc1)c1ccc([N+](=O)[O-])cc1 | . | . | 5.2 | . | . | 3.4
O=C(NC(=S)Nc1ccc(Oc2ccccc2)cc1)c1ccc(Cl)cc1 | 2.3 | -8.3 | 98.3* | 98.7 | -1.4 | -6.7
COc1ccc(OCC(=O)NN=C(C)c2cccs2)cc1 | . | . | -0.3 | . | . | 0.4
O=C(NN=Cc1cccc(OC(=O)c2ccc([N+](=O)[O-])cc2)c1)c1cccnc1 | . | . | 6.4 | . | . | 4.8
COc1ccccc1-c1sc2ccccc2c1-c1ccc2c(c1)OCCO2 | . | 6.0 | 99.0* | 7.0 | -0.3 | -9.7
Cc1cc(C(=O)CN2C(=O)c3ccccc3C2=O)c(C)n1Cc1cccs1 | 4.4 | -9.3 | -1.3 | -5.6 | 68.3* | 7.3
Fc1ccc(C[n+]2c(-c3ccccc3)cc(-c3ccccc3)cc2-c2ccccc2)cc1 | . | 4.0 | . | 94.2 | 20.2 | .
CCOc1cc(C=NNC(=O)c2cc(-c3ccccc3)nc3ccccc23)ccc1O | . | . | -0.9 | . | . | 2.6
COc1cc(OC)cc(C(=O)/C=C2\Sc3ccccc3N2C)c1 | -4.9 | -3.9 | -7.4 | 0.7 | 0.3 | 2.7
CCOc1cc(C(=O)NN=CC2CC=CCC2)cc(OCC)c1OCC (configuration not stated) | . | . | 3.0 | . | . | 1.5
CC1(C)NC(=O)C2CCCN21 (configuration not stated) | . | . | -4.7 | . | . | 3.4
O=C(NC1C/C=C\C(c2ccccc2)N(c2ccccc2)C(=O)C1)OCC1c2ccccc2-c2ccccc21 (configuration not stated) | . | . | . | . | -7.4 | .
CCOC(=O)c1c(N=CC2=C(O)CC(C)(C)CC2=O)sc2c1CCCC2 | . | . | 5.0 | . | . | 3.6
CCn1cc(C(=O)O)c(=O)c2cc(F)c(N3CCN(S(=O)(=O)c4ccc(NC(C)=O)cc4)CC3)cc21 | 1.1 | -8.2 | 99.0* | 89.7 | 7.7 | 99.2*
Oc1ccccc1-c1nc(NCc2ccco2)c2ccccc2n1 | -2.7 | 5.1 | -5.2 | 8.8 | 119.5* | -2.3
C#CCOCCOCCOCCNc1nc(N2CCOCC2)nc(N2CCN(C(=O)CCCCCCCCCCNC(=O)C(CO)n3cc(CCCCCN)nn3)CC2)n1 (configuration not stated) | . | . | 5.6 | . | . | 6.2
CCOC(=O)CNC(=O)CSc1nc(-c2ccc(C)cc2)ns1 | -4.4 | 10.5 | 8.5 | 99.8 | -7.0 | -0.3
O=C(COC(=O)c1ccc2c(c1Cl)C(=O)c1ccccc1C2=O)NC1CCCCC1 | 1.3 | 8.6 | -4.1 | 5.6 | -4.3 | 3.7
